Most compounds without a hit are left out; they make up all but 0.52% or so of the library.
GCN5L2 inh: qHTS Assay for Inhibitors of GCN5L2 | AID 504327, 2011 | Histone acetyltransferase KAT2A (Homo sapiens), Q92830 | hit rate 0.21% among 390,000 | Potency, µM (doses to about 58.9 µM), for the others: at the highest dose activity change, negative = inhibition, most hits filed as inhibitors | GCN5L2 HAT assay, ThioGlo1 CoA-SH fluorescence; note: % is set by controls: 0 for no effect and ±100 for the full control effect
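ThioGlo1-coupled HAT assay: 20nM GCN5L2, 70uM acetyl-CoA, 75uM H3(1-25) peptide, pH 7.5. Fluorescence read at 340/540nm at start and after 20 min at room temperature.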
PGK inhibitor: qHTS Assay to Find Inhibitors of Phosphoglycerate Kinase; Phosphoglycerate kinase, glycosomal (Trypanosoma brucei brucei), P07378; PGK/GAPDH coupled, Kinase-Glo luminescence, 60 min; Potency, µM (top dose mostly 57.5 µM), for inactives: top-dose activity change, negative = inhibition, most hits filed as inhibitors; hit rate 0.043% among 380,000; AID 602233, 2012; note: % is set by controls: 0 for no effect and ±100 for the full control effect; nearly all actives have a fitted effect of over 60% in size
Target sequence (P07378 whole entry, looked up): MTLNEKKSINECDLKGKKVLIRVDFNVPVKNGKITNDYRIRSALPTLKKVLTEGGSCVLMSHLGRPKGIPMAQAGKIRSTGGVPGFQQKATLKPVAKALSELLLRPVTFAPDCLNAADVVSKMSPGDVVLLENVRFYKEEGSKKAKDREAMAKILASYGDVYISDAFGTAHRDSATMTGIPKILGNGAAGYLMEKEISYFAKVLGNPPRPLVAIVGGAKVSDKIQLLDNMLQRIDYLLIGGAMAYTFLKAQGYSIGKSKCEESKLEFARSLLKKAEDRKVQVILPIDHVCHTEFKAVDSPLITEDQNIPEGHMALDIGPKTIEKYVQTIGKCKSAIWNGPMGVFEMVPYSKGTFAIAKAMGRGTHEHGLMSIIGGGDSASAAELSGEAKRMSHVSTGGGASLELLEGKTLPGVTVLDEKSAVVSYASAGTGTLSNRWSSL
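Recombinant glycosomal PGK reaction used 1,3-bisphosphoglycerate generated in-well by GAPDH (100nM final) in 100mM TEA pH 7.6, 5mM MgCl2, 0.01% Tween-20. After 60 minutes at room temperature, ATP was read by Kinase-Glo Plus luminescence end-point.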
USP2a inh: qHTS Assay for Inhibitors of Ubiquitin-specific Protease USP2a Using CHOP2 as the Reporter; Ubiquitin carboxyl-terminal hydrolase 2 (Homo sapiens), O75604; USP2 core, Ub-CHOP2 coupled fluorogenic reporter, 485/531; Potency, µM (series often up to 38.3 µM), for inactives: at the top dose activity change, negative = inhibition, actives largely listed as inhibitors; hit rate 0.01% among 330,000;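 note: plate controls were DMSO wells for no effect and full inhibition by NEM control for full effect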
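Cell-free coupled assay: 10nM USP2 core preincubated 30min RT with compound in Tris-HCl pH 8.0/CaCl2/CHAPS buffer, then 25nM Ub-CHOP2 and 25nM reporter substrate; fluorescence (Ex 485/Em 531) read after 60min RT, normalized to NEM inhibition, concentration-response curves fitted.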
Tb PFK inh-1: qHTS Assay to Find Inhibitors of T. brucei phosphofructokinase. Potency, µM (top dose mostly 57.5 µM), without a hit: top-dose activity, negative = inhibition, usual class: inhibitors. T. brucei PFK, ADP-Glo luminescence. hit rate 0.17% among 330,000. ATP-dependent 6-phosphofructokinase (Trypanosoma brucei brucei), O15648;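 note: 0% = uninhibited 1x PFK enzyme wells and -100% = no-enzyme wells; nearly all actives have a fitted effect of over 60% in size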
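PFK 1.25 nM, F6P 0.5 mM, ATP 0.1 mM, 0.1 M TEA pH 8.0, 5 mM MgCl2, 0.01% Tween20, 0.1% BSA; 45 min RT. ADP-Glo readout. qHTS titration up to 57 uM; curves fitted, compounds curve-classed.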
GLS inhibitor: qHTS for Inhibitors of Glutaminase (GLS); Glutaminase kidney isoform, mitochondrial (Homo sapiens), O94925; Potency, µM (top dose mostly 45.5 µM), for inactives: at the highest dose activity change, negative = inhibition, actives largely listed as inhibitors; GLS enzymatic activity, qHTS titration; hit rate 0.21% among 410,000; note: % is set by controls: 0 for no effect and ±100 for the full control effect
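hKGA in 45 mM KH2PO4 (pH 8.2), 0.02% Tween-20 with compound, then 1mM L-Glutamine (stock as added) plus glutamate oxidase/HRP/Amplex red coupling mix. Fluorescence read initially and after 30 min at RT; signal change reflects glutamate formation.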
TbPFK ATP: Tb PFK orthogonal confirmatory assay using ATP depletion (Kinase-Glo Plus) as an alternative measure of Tb PFK activity: Hit Validation | shares compounds with Tb PFK inh-1 | Tb PFK enzyme, ATP depletion, Kinase-Glo Plus luminescence | Potency, µM (series often up to 57.5 µM), inactives show at the top dose inhibition | hit rate 47% among 1,100 | AID 504636, 2011; calls by dose curve; note: nearly all actives have a fitted effect of over 60% in size
Tb PFK inh-2: Inhibitors of T. brucei phosphofructokinase: Hit Validation; shares compounds with Tb PFK inh-1; purified T. brucei PFK, ADP-Glo luminescence, 45 min; Potency, µM (series often up to 57.5 µM), inactives show at the top dose activity change, negative = inhibition, hits mostly inhibitors; hit rate 41% among 1,100;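 note: plate controls were full PFK enzyme control for no effect and no enzyme control for full effect; nearly all actives have a fitted effect of over 60% in size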
* hit, by the source's call; i = inactive; ? = inconclusive; . = no result shown; [ ] = dose if it differs, or a comment. Unless noted, calls come from the whole dose curve; as a rule, active = well fitted curve in the direction sought with a large enough effect; inconclusive = small, poorly fitted or top-dose-only effect, or another doubt; inactive = no such curve, though single readings can be large; an effect the other way counts as inactive or inconclusive. Potency is the fitted concentration of half-maximal effect.

SMILES	GCN5L2 inh	PGK inhibitor	USP2a inh	Tb PFK inh-1	GLS inhibitor	TbPFK ATP	Tb PFK inh-2
Cc1cc(-c2nc3c4c5c(sc4[nH]c(=O)n3n2)CCC5)c(C)o1	?	-23%	4%	?	152%	16%	-9%
O=C(N/N=C/c1ccc(O)c(O)c1O)/C(=C/c1ccc([N+](=O)[O-])cc1)NC(=O)c1ccccc1	-5%	-5%	-9%	24µM*	-9%	3.4µM*	11µM*
CCc1c(C)sc(NC(=O)c2ccoc2C)c1C(N)=O	?	-9%	1%	?	?	3.4µM*	8.5µM*
COc1ccc(NCc2ccc([N+](=O)[O-])s2)cc1	-2%	1%	2%	?	6%	13µM*	27µM*
Cn1c(=O)[nH]c(=O)c2c1nc(SCCN1CCCCC1)n2CCCc1ccccc1	-4%	3%	-1%	?	4%	6.7µM*	17µM*
O=C(Cc1ccc(Br)cc1)Nc1ccc(S(=O)(=O)Nc2ncccn2)cc1	-1%	-3%	0%	24µM*	-11%	21µM*	21µM*
C=CCN1C(=O)/C(=C/c2ccc(N3CCOCC3)o2)C(=O)NC1=S	1%	-3%	29%	0%	-3%	.	.
Cc1nn(CC(=O)N2CCN(c3cccc(C(F)(F)F)c3)CC2)c(=O)c2cccn12	-5%	0%	-4%	?	-3%	?	-22%
NS(=O)(=O)c1ccc(NC(=O)CSc2ccccc2)cc1	6%	-9%	10%	15µM*	-1%	24µM*	30µM*
CCOP(=O)(OCC)O/C(=C/Cl)c1ccc(Cl)cc1Cl	-10%	.	.	.	3%	.	.
O=C(COC(=O)c1ccccc1Oc1ccccc1)NCc1ccco1	-13%	?	-1%	27µM*	1%	17µM*	?
C[C@@H]1Cc2c(Cl)cc(C(=O)N[C@@H](Cc3ccccc3)C(=O)O)c(O)c2C(=O)O1	-8%	.	.	.	.	.	.
COc1ccc(S(=O)(=O)N(C)C[C@H]2OCCCC[C@@H](C)Oc3ccc(N(C)C)cc3C(=O)N([C@H](C)CO)C[C@@H]2C)cc1	.	-3%	.	.	33%	.	.
COc1cccc(N2CC(C(=O)Nc3ccc(F)cc3)CC2=O)c1 (configuration not stated)	0%	-5%	3%	19µM*	3%	6%	-5%
C=C1[C@@H](O)C2C=CC[C@H](C)C(=O)[C@@](C)(O)C=C[C@@H](OC(C)=O)[C@@]23C(=O)N[C@H](Cc2ccccc2)[C@@H]3[C@@H]1C (some centres not stated)	-6%	.	.	.	.	.	.
CCN1C(=O)N/C(=C/c2ccc(C)o2)C1=O	-15%	-6%	2%	13µM*	-2%	?	?
NS(=O)(=O)c1ccc(NC(=S)NC2CCCC2)cc1	-7%	-11%	-1%	?	1%	9%	0%
COc1cc(CC(C)N)c(OC)cc1C (configuration not stated)	.	.	.	.	-2%[99.4 µM]	.	.
C[C@@]12CC(c3ccoc3)OC(=O)C1CC[C@@]1(C)C2C2C=C[C@@]1(O)C(=O)O2 (some centres not stated)	7%	.	.	.	.	.	.

Source: PubChem
